This passage reports growth inhibition and outcome results from PubChem BioAssay.

For some assays here: Potency and affinity values are given separately. The source made the active and inactive calls. Where a call stands in place of a potency, no number is given. Unless noted, the limit is not given here; nearly all actives have IC50 up to about 0.98 µM.

System in one test: not listed separately
Put plainly: inhibition of 3D7 malaria parasite growth – strain 3D7 (AID 2306; call rule not given here). As to conditions: P. falciparum 3D7 erythrocytic growth, LDH absorbance, 72 h; at 2 µM; hits give high values.
Take `CC(C)C[C@@H](CNC[C@H](CC(C)C)NC(=O)OC(C)(C)C)NC(=O)OC(C)(C)C`: the growth inhibition was 88% (active).

On to `COc1cc(NCC(CN)Cc2ccc3c(c2)OCO3)nc2ccccc12` (centres undefined), for which the growth inhibition was 94% (active).

Take `Cc1cc2nc(-c3ccc(SCC(=O)Nc4ccc5c(c4)OCCO5)nc3)[nH]c2cc1C`: the growth inhibition is 85% (active).

For the molecule `O=C(C=Cc1ccc(Cl)c(Cl)c1)NCCCCCN1CCCC(CCCNC(=O)c2cccs2)C1` (centres undefined), the growth inhibition is 89% (active).

The target of the next test is Calcium-dependent protein kinase 1 (Plasmodium falciparum (isolate 3D7)) (UniProt P62344). Put plainly: PfCDPK1 kinase inhibitors, biochemical, TCAMS library (AID 1159585).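 Also: inhibitors leave more ATP so luminescence rises with inhibition.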 Conditions: recombinant PfCDPK1, Kinase-Glo ATP depletion luminescence.
Sequence of Calcium-dependent protein kinase 1 (Plasmodium falciparum (isolate 3D7)) (P62344 whole entry, looked up): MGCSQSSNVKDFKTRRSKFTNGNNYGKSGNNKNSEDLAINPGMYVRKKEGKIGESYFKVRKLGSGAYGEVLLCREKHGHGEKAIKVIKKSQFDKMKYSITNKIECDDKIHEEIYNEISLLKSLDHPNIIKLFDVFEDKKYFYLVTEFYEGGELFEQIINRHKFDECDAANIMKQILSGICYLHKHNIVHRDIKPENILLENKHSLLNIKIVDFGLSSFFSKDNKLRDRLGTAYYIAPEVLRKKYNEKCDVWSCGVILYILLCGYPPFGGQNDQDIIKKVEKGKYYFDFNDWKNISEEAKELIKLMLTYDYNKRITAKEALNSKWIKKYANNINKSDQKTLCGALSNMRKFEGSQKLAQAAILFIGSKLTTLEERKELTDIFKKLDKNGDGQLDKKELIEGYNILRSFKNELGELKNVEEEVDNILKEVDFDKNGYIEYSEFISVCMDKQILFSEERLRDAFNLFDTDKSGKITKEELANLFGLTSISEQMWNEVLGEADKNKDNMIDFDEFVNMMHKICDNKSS
Consider `CN(Cc1ccncc1)C(Cc1ccccc1)C1CCN(Cc2ccc(O)c(Cl)c2)CC1` (centres undefined), for which the outcome was inactive.

In the case of `Clc1ccccc1CN1CCC(NCc2cccc(-n3ccnc3)c2)CC1`, the outcome was inactive.

As to `CCN1CCC(N(Cc2ccc(-c3ccc(C(F)(F)F)cc3)cc2)C(=O)Cn2c(CCc3cccc(F)c3F)cc(=O)c3cn(C)nc32)CC1`, the outcome was inactive.

On to `CC[C@H]1CN2CCc3cc(OC)c(OC)cc3[C@@H]2C[C@@H]1CC1=NCCc2c1[nH]c1ccc(OCc3ccccc3)cc21`, for which the outcome was inactive.

In the case of `Nc1ncc(-c2ccsc2)c2ccc(-c3cnc[nH]3)cc12`, the outcome was inactive.

For `Cc1c(C)c2c(c(C)c1O)CC[C@@](C)(C(=O)N1CCC(CCN3CCC(c4c[nH]c5ccccc45)CC3)CC1)O2`, the result was inactive.

In the case of `Cc1ccc(NC(=O)Nc2ccc(Cl)cc2)cc1-c1cccc(C(=O)Nc2ccc(F)cc2)c1`, the result was inactive.

Turning to `N#Cc1cc([N+](=O)[O-])ccc1-n1nc(C(N)=O)n(Cc2cccc(F)c2)c1=S`, the result was inactive.

As to `Cc1ccccc1C1CCN(C2CCC(NC(=O)c3ccc(-c4cc(C(F)(F)F)nn4C)s3)CC2)CC1` (centres undefined), the outcome was inactive.

For `CC1(C)N=C(N)N=C(N)N1OCc1cc2ccccc2cc1CON1C(N)=NC(N)=NC1(C)C`, the result was inactive.

For `Cc1cc(N[C@@H](CC(C)C)C(=O)NCc2cccs2)nc(NCCc2ccc(F)cc2)n1`, the outcome was inactive.

For the molecule `O=C(N[C@@H](Cc1ccccc1)[C@H](O)CNC1CCCCC1)c1cc(C2CCCC2)cc(N2CCCC2=O)c1`, the outcome was inactive.

As for `O=C(Nc1ccc(Cl)cc1)c1ccc(CN2CCCN(Cc3cccc(O)c3)CC2)cc1`, the outcome was inactive.

Consider `COc1ccc(N2CCN(CCCCNC(=O)c3ccc(NC(=O)c4cc(C(F)(F)F)cc(C(F)(F)F)c4)cc3)CC2)cc1OC`, for which the result was inactive.

With `CS(=O)(=O)CCNCc1cc(-c2cc3ncnc(Nc4ccc(OCc5cccc(F)c5)c(Cl)c4)c3s2)cs1`, the result was inactive.

Consider `OCC1CCN(Cc2cccc(-c3cccc(-c4nc5ccc(C(F)(F)F)cc5[nH]4)c3)c2)CC1`, for which the outcome was inactive.

With `CCN(CCCNc1nc(=S)[nH]c2cc(OC)c(OC)cc12)c1ccccc1`, the result was inactive.

`Cc1cc(=O)[nH]c(/N=C(/N)NOCc2ccccc2)n1`: the result was inactive.

As for `O=C(Nc1cccc(-c2ccc(-c3nc4ccccc4[nH]3)cc2)c1)Nc1ccc(F)c(F)c1F`, the outcome was inactive.

Turning to `CC(C)c1ccc(NS(=O)(=O)c2cccc(C(=O)NC3CCN(CC4CCCCC4)CC3)c2)cc1`, the outcome was inactive.

On to `CC(C)(C)c1ccc2nc(-c3ccc(/C=C/C(=O)NC4CCN(Cc5ccccc5)CC4)cc3)[nH]c2c1`, for which the outcome was inactive.

Turning to `COc1cccc(C=NNc2cc(C)nc3c(OC)cccc23)c1`, the result was inactive.

With `O=C(/C=C/c1ccc(Cl)c(Cl)c1)NCCCCCN1CCCC(CNC(=O)Nc2ccc(Oc3ccccc3)cc2)C1` (centres undefined), the result was inactive.

Consider `CC(C)CNCc1cccc(-c2cccc(CN(CCN(C)C)C(=O)NCCc3ccccc3)c2)c1`, for which the result was inactive.

On to `CC(C)(c1ccccc1)c1ccc(O)c(CN2CCOCC2)c1`, for which the result was inactive.

Turning to `CC1CCN(C(=O)C(Cc2c[nH]c3ccccc23)NS(=O)(=O)c2ccc(Cl)cc2)CC1` (centres undefined), the outcome was inactive.

On to `O=C1NC(=O)C(c2ccc(Cl)cc2)=C1Nc1cccc(S(=O)(=O)C(F)(F)F)c1`, for which the outcome was inactive.

`COc1ccc(N2C(=O)c3c(c4ccccc4n3C)C2c2ccccc2O)cc1` (centres undefined): the outcome was inactive.

`CCCCC(=O)Nc1nonc1-c1ccc(OCC)c(OCC)c1`: the outcome was inactive.

For the molecule `CN(C(=O)/C=C/c1c(Cl)cccc1Cl)C1CCN(CCCCCNC(=O)/C=C/c2ccc(Cl)c(Cl)c2)CC1`, the outcome was inactive.

`CCn1c(-c2cc(C)on2)nc2cnc(Oc3ccc(C(=O)N4CC(=O)N(C)C4C(C)(C)C)cc3)cc21` (centres undefined): the outcome was inactive.

For `COc1cc2nc(N3CCC(CNC(=O)c4ccc(-c5ccc(C(=O)N(C)C)cc5C)cc4)CC3)nc(N3CCN(C)CC3)c2cc1OC`, the result was inactive.

Turning to `Cc1[nH]c(C)c(-c2csc3ccccc23)c(=O)c1Cl`, the result was inactive.

As to `COc1cc2nc(N3CCN(C(=O)c4cccc(I)c4)CC3)nc(N)c2cc1OC`, the outcome was inactive.

For the molecule `Cc1cc(NC(=O)c2cccs2)ccc1OC1CCN(Cc2ccc(C#N)cc2)CC1`, the outcome was inactive.

On to `COc1ccc(NC(=O)c2ccc(-c3nc(-c4cccc(C(F)(F)F)c4)cs3)cc2)cc1N1CCN(C)CC1`, for which the result was inactive.

As to `CC(C)C[C@@H](CNC[C@H](CC(C)C)NC(=O)OC(C)(C)C)NC(=O)OC(C)(C)C`, the outcome was inactive.

On to `COc1cc(NCC(CN)Cc2ccc3c(c2)OCO3)nc2ccccc12` (centres undefined), for which the outcome was inactive.

In the case of `Cc1cc2nc(-c3ccc(SCC(=O)Nc4ccc5c(c4)OCCO5)nc3)[nH]c2cc1C`, the result was inactive.

With `O=C(C=Cc1ccc(Cl)c(Cl)c1)NCCCCCN1CCCC(CCCNC(=O)c2cccs2)C1` (centres undefined), the outcome was inactive.
